Assay results reported in PubChem BioAssay (NCATS).
Several values for one entry are separate records, joined by “and”; a condition that tells them apart may be missing. Equal entries are not always repeated. Results filed as inconclusive are left out. A number with no mark means an inactive call. Activity calls are given as the source filed them. Calls come from the whole dose curve; as a rule, active = well fitted cell-killing curve with a large enough effect; inconclusive = small, poorly fitted or top-dose-only effect; inactive = flat fitted curve, though single readings scatter.

assay: Cell Viability - LYMP1-002 - Assay at 16 hr (AID 948); details: LYMP1-002 lymphoblastoid cell viability; series mostly up to 92.2 µM; activity change, negative = cytotoxicity: at the top concentration;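 for activity change, negative = cytotoxicity: 0% = DMSO alone and full effect = 92 µM tetraoctylammonium bromide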
Description: NIH Chemical Genomics Center [NCGC]
NIH Molecular Libraries Screening Centers Network [MLSCN]
National Institutes of Environmental Health Sciences [NIEHS]
National Toxicology Program [NTP]
We have developed a 1536-well cell-based assay for quantitative high throughput screening (qHTS) against a number of cell lines to determine in vitro cytotoxicity of small molecules. This particular assay uses a human lymphoblastoid cell line (LYMP1-002) purchased from Coriell Institute for Medical Research.
NCGC Assay Protocol Summary:
The CellTiter-Glo luminescent cell viability assay (Promega) is a homogeneous method to measure the number of viable cells in culture. The end point readout of this assay is based on quantitation of intracellular ATP, an indicator of metabolic activity, using the luciferase reaction. Luciferase catalyzes the oxidation of beetle Luciferin to oxyluciferin and light in the presence of ATP. The luminescent signal is proportional to amount of ATP present.
Using the CellTiter-Glo luminescent cell viability assay, the amount of cellular ATP was measured in the lymphoblastoid cell line with complete culture medium following compound treatment for 16 hours. The assay was performed in opaque white Kalypsys 1536-well plates. In the screen, tetraoctylammonium bromide was used as positive control. Library compounds were measured for their ability to cause acute toxicity in the cell line, as reflected by a decrease in intracellular ATP levels, in a concentration-dependent manner. […] AC50 values were determined from concentration-response data modeled with the standard Hill equation.
qHTS protocol for CellTiter Glo lymphoblastoid cellular assay
[Step] [Parameter] [Value] [Description]
1. Reagent; 5 uL; 2500 lymphoblastoid cells/well
2. Time; 5 hr; 37 C incubation
4. Controls; 23 nL; Tetraoctylammonium bromide 6.4pM to 92 uM
5. Time; 16 hr; 37 C incubation
6. Reagent; 5 uL; CellTiter Glo reagent
7. Time; 30 min; Room Temperature
8. Detection; Luminescence; Viewlux plate reader
Keywords: cell viability, cytotoxicity, lymphoblastoid cell line, luminescence, NTPHTS, NTPHTS_NCGC, NIEHS, DSSTox, MLSMR, MLSCN, NIH Roadmap, qHTS, NCGC
Potency is the fitted concentration of half-maximal effect.

SMILES	activity change, negative = cytotoxicity [%]	Potency
O=[N+]([O-])c1ccccc1	-4.92	
ClC(Cl)(Cl)Cl		inactive
CCCCCl	-2.67	
O=C1C=CC(=O)C=C1	-5.52	
O=CC=O	-9.03	
C[C@]12CCC(=O)C[C@@H]1CC[C@@H]1[C@@H]2CC[C@]2(C)[C@@H](O)CC[C@@H]12	-8.98	
NNC(N)=O	-2.04	
O=[N+]([O-])c1ccc(F)c([N+](=O)[O-])c1	0.0145	
O=C(O)C(Cl)(Cl)Cl		inactive
O=C1CCO1	-8.81	
Clc1ccccc1Cl	-0.858	
C[C@H]1CC[C@@H]2[C@@H](C)[C@H]3[C@H](C[C@H]4[C@@H]5CC=C6CC(O[C@@H]7O[C@H](CO)[C@H](O)[C@H](O[C@@H]8O[C@H](CO)[C@@H](O)[C@H](O)[C@H]8O)[C@H]7O[C@H]7O[C@@H](C)[C@H](O)[C@@H](O)[C@H]7O)CC[C@]6(C)[C@H]5CC[C@]34C)N2C1 (stereo partly specified)		31.6 µM (active)
S=C=S	-0.219	
C[C@H]1CCC[C@H](O)CCCCCc2cc(O)cc(O)c2C(=O)O1	-5.3	
CCOC(=O)c1ccccc1C(=O)OCC		inactive
CCCCCCCCOC(=O)c1ccccc1C(=O)OCCCCCCCC	-3.94	

SMILES	activity change, negative = cytotoxicity [%]	Potency
[O]=[Cr](=[O])([OH])[O][Cr](=[O])(=[O])[OH]		inactive
O=C1C2CC=CCC2C(=O)N1SC(Cl)(Cl)Cl (stereo unspecified)		7.94 µM (active) and 10 µM (active)
ClC=C(Cl)Cl	-5.83	
CC(C)(C)c1cc(O)ccc1O		inactive
O=C/C=C/c1ccccc1		inactive
CC(C)CCON=O	-4.21	
O=Cc1ccco1	1.37	
[O]=[Cd]	-2.44	
C=CCN=C=S	-7.51	
Oc1cc(Cl)c(Cl)cc1Cl	0.561	
[Cl-].[Cl-].[Hg+2]		10 µM (active)
COC1=CC(=O)O[C@@H](/C=C/c2ccccc2)C1	-9.12	
CC(C)Nc1ccc(Nc2ccccc2)cc1		39.8 µM (active)
COc1ccc2c(c1OC)C(=O)OC2C1c2cc3c(cc2CCN1C)OCO3 (stereo unspecified)	-4.35	
ClCC1CO1 (stereo unspecified)	-2.26	
